Among the data in PubChem BioAssay are inhibition values, retold here.

Unmarked numbers belong to inactive results. How the calls were made is not given here.

The target of this assay is Pantothenate synthetase (Mycobacterium tuberculosis (strain ATCC 25618 / H37Rv)) (UniProt P9WIL5). Description: Recombinant Mtb pantothenate synthetase (PanC) inhibitors, coupled enzyme, confirmatory (AID 375).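 Further: 0% = full reaction with vehicle and 100% = no enzyme background.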 As to conditions: coupled enzyme assay; at 10 µM, active compounds read high.
Sequence of Pantothenate synthetase (Mycobacterium tuberculosis (strain ATCC 25618 / H37Rv)) (P9WIL5 whole entry, looked up): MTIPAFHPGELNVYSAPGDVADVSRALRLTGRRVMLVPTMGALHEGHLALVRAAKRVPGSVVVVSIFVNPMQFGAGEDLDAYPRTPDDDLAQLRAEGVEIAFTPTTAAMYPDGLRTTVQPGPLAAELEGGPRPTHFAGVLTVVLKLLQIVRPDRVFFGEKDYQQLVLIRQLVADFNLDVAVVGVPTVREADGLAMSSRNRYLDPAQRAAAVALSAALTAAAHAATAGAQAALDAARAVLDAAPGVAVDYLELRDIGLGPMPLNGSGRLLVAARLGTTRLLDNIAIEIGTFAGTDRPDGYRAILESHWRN
For `COc1cccc(-c2nc3n(n2)C(c2ccccc2Cl)C(C(N)=O)=C(C)N3)c1` (stereo not given), the inhibition (commonly the share of the control response that was lost under treatment) was 0%.
As for `OC[C@H]1O[C@@H](n2cnc3c(Nc4ccccc4)ncnc32)[C@H](O)[C@@H]1O`, the figure is 1%; as for `O=C(NC(C(=O)c1ccccc1)N1CCOCC1)c1cccs1` (stereo not given), 0%.
For the molecule `CCN1CCCC1CNCc1ccc(Cl)cc1Cl` (stereo not given), the inhibition is 0%.
As for `CC(=O)N1CCc2cc(S(=O)(=O)NCCC3=CCCCC3)ccc21`, the figure is 2%.
In the case of `CC1(C)S[C@@H]2[C@H](NC(=O)[C@H](C(=O)O)c3ccsc3)C(=O)N2[C@H]1C(=O)O` it was 5%.
As for `CCS(=O)(=O)N1CCCC(C(=O)NCc2cccc(OC)c2)C1` (stereo not given), the figure is 1%.
For `CS(=O)(=O)N(CC(=O)NC1CC1)c1cccc(F)c1`, the inhibition was 0%.
As for `CCCCCC(=O)O[C@]1(C(C)=O)CC[C@H]2[C@@H]3CCC4=CC(=O)CC[C@]4(C)[C@H]3CC[C@@]21C`, the figure is 0%; as for `Cc1cc2ncn(S(=O)(=O)c3ccc(S(=O)(=O)N4CCOCC4)cc3)c2cc1C`, 5%; as for `C=CCn1c(CC#N)nnc1N1CCOCC1`, 0%.
In the case of `CCOc1ccccc1N1CCN(c2nc(N)c(C#N)c(CC#N)c2C#N)CC1` it was 0%; in that of `CSc1nnc2n(CCc3ccccc3)c(=O)c3c4c(sc3n12)CCCC4`, 2%; in that of `c1ccc(-c2noc(-c3cccnc3)n2)nc1`, 0%.
In the case of `COc1ccc(S(=O)(=O)Nc2ccc(F)c(Cl)c2)cc1OC`, the inhibition was 0%.
As for `COc1cc(C2C(C#N)=C(N)OC3=C2C(=O)CC(C)(C)C3)ccc1OC(=O)N1CCOCC1` (stereo not given), the figure is 5%; as for `CCCN(CCC)C(=O)CC(c1ccc(F)cc1)c1ccco1` (stereo not given), 1%.
For the molecule `c1cn2cc(CSC3CCCCC3)nc2s1`, the inhibition is 2%.
In the case of `COc1ccc(N(CC(=O)NCCSC(C)(C)C)S(C)(=O)=O)c(OC)c1` it was 2%; in that of `COc1ccc(-c2nnc(SCC(=O)N3CCOCC3)o2)cc1OC`, 0%.
As to `COC(=O)Nc1ccc(S(=O)(=O)N2CCN(c3ccc(F)cc3)CC2)cc1`, the inhibition is 0%.
As for `COc1cc2nc(N3CCN(C(=O)c4ccco4)CC3)nc(N)c2cc1OC`, the figure is 2%; as for `COc1cccc(C2=Nn3c(nnc3-c3ccccc3O)SC2)c1`, 1%.
As for `CCOC(=O)N1CCN(C(=O)c2n[nH]c(=O)c3ccccc23)CC1`, the figure is 2%.
As to `O=C(NCCc1ccccc1)C1CCN(S(=O)(=O)N2CCC3(CC2)OCCO3)CC1`, the inhibition is 4%.
In the case of `CC(=O)Nc1ccc(S(=O)(=O)N2CCN(c3cc(C)nc4ccccc34)CC2)cc1` it was 5%; in that of `COc1ccc(-c2onc(C)c2-c2ccccc2)c(O)c1`, 3%; in that of `C=CCSc1nc(N)c2c(C)c(C)sc2n1`, 0%.
In the case of `CCOc1ccc(CNC(=O)C2CCCN(S(C)(=O)=O)C2)cc1OC` (stereo not given) it was 0%; in that of `CCOc1ccc(C2CC(c3cccc(C)c3)n3ncnc3N2)cc1` (stereo not given), 0%.
On to `COc1ccc(S(=O)(=O)NC2CCCCC2)c(C)c1C`, for which the inhibition is 4%.
Consider `Nc1nnc(SCc2cc3c(cc2Cl)OCO3)s1`, for which the inhibition was 7%.
In the case of `C#CC1(O)CC(C)N(C)C(C)C1` (stereo not given) it was 6%; in that of `COC(=O)C1=C(C)Nc2nnnn2C1c1ccc(Cl)cc1Cl` (stereo not given), 0%.
In the case of `Cc1nc(C)c(C(=O)C2=C(O)C(=O)N(CCN3CCOCC3)C2c2ccco2)s1` (stereo not given) it was 9%; in that of `CC(C)(C)C(=O)OCC1OC(n2cnc(C(N)=O)n2)C(O)C1O` (stereo not given), 3%; in that of `Cc1nnc(SCCn2c(N3CC(C)CC(C)C3)nc3c2c(=O)n(C)c(=O)n3C)s1` (stereo not given), 0%.
In the case of `CCCN(CCC)C(=O)c1c(C)[nH]c(C(=O)OCC)c1C` it was 0%.
Take `CN(CC(O)COCc1cccs1)C1CCCCC1` (stereo not given): the inhibition was 1%.
`CCCSc1nnc(-c2ccccc2NC(=O)CC)c(=O)[nH]1`: the inhibition is 0%.
